In the library only some 19% were active in any assay of this set; here they are far more common.
TDP1 inh = TDP1 (human) enzyme inhibition; Q9NUW8; recombinant TDP1, AlphaScreen DNA substrate cleavage; Potency, µM (titrated, usually from 130 µM), inactives show top-dose activity change, negative = inhibition, most hits filed as inhibitors; actives 0.28% (n = 350,000); AID 485290; note: nearly all actives have a fitted effect of over 40% in size
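Recombinant E. coli-expressed Tdp1 (1 nM) preincubated with compound 15 min at RT, then 5'-biotin/3'-phosphotyrosine-FITC DNA substrate (15 nM) added for 5 min. AlphaScreen beads (10 ug/ml) added, 10 min RT; tyrosine-FITC cleavage read as signal loss.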
RORg inh = inhibitors of mouse ROR gamma transcriptional activity. actives 5.4% (n = 310,000). P51450. Potency, µM (top dose mostly 53.6 µM), inactives show at the highest dose activity change, negative = inhibition, usual class: inhibitors. Drosophila S2 Gal4-RORgamma UAS-luciferase reporter, 20 h; note: nearly all actives have a fitted effect of over 60% in size
Target sequence (P51450 whole entry, looked up, the tested form may be a part): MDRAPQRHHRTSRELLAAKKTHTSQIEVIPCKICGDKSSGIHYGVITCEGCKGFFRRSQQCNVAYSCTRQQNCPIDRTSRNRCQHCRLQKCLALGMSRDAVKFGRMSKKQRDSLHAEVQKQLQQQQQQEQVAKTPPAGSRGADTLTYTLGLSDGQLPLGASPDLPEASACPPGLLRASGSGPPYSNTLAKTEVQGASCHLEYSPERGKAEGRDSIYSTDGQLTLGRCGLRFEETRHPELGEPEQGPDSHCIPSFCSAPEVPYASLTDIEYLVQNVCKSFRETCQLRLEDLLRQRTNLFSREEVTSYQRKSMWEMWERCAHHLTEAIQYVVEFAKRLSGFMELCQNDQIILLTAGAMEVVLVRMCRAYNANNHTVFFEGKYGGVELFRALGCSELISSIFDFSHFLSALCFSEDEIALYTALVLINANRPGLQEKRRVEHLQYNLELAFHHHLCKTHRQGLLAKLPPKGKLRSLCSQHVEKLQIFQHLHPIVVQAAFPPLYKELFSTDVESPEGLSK
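Stably transfected Drosophila Schneider cells are the test system, with ROR gamma fused to Gal4 and luciferase under UAS control; luminescence is read after 20 hr of 700 uM copper sulfate induction at ambient temperature.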
TDP1 cell CPT = DT40-hTDP1 cell growth loss with CPT; Potency, µM (top dose mostly 46.2 µM), inactives show at the highest dose activity change, negative = growth inhibition, most hits filed as inhibitors; actives 12% (n = 420,000); AID 686979; chicken DT40 Tdp1-/-;hTDP1 cells + 20 nM CPT, ATP luminescence, 48 h; note: nearly all actives have a fitted effect of over 55% in size
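Chicken DT40 Tdp1-/- cells complemented with human TDP1, 400 cells/well, exposed to compounds plus 20 nM camptothecin for at least 48 h at 37 C; viability read as ATP content by CellTiter-Glo luminescence.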
VP16 counter = inhibits Gal4-VP16 luciferase reporter, ROR gamma counter-screen. AID 2546. Potency, µM (series often up to 53.6 µM), for inactives: top-dose activity, negative = inhibition, usual class: inhibitors. actives 3.5% (n = 310,000). Drosophila S2 Gal4-VP16 UAS-luciferase, luminescence, 20 h;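 note: Gal4-VP16 expression switched on by copper sulfate through the metallothionein promoter; nearly all actives have a fitted effect of over 50% in size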
DT40 TDP1 no CPT = qHTS for Inhibitors of human tyrosyl-DNA phosphodiesterase 1 (TDP1): qHTS in cells in absence of CPT. AID 686978, 2013. DT40 Tdp1-/- hTDP1 cells, no CPT, ATP luminescence, 48 h. actives 15% (n = 420,000). Potency, µM (titrated, usually from 46.2 µM), without a hit: at the highest dose activity change, negative = growth inhibition, most hits filed as inhibitors; note: nearly all actives have a fitted effect of over 55% in size
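Camptothecin absent (DMSO only). Human TDP1-complemented DT40 knockout cells, 400 cells/well, 37 °C for minimum 48 hr; ATP measured via CellTiter-Glo, 30 min dark incubation, luminescence.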
Numbers without * were called inactive; ? = inconclusive; . = no result given; [ ] = dose if it differs, or a comment. Calls come from the whole dose curve; as a rule, active = well fitted curve in the direction sought with a large enough effect; inconclusive = small, poorly fitted or top-dose-only effect, or another doubt; inactive = no such curve, though single readings can be large; an effect the other way counts as inactive or inconclusive. % is set by controls: 0 for no effect and ±100 for the full control effect; potency is the fitted concentration of half-maximal effect.

SMILES	TDP1 inh	RORg inh	TDP1 cell CPT	VP16 counter	DT40 TDP1 no CPT
CCc1sc(Nc2cccc(C)c2C)nc1-c1cc2cccc(OC)c2oc1=O	4%	.	?	.	21µM*
CCOC(=O)N1CCC(Nc2ncnc3c2cnn3-c2ccccc2)CC1	0%	?	?	?	11µM*
CCOC(=O)C1(Cc2cccc(Cl)c2)CCCN(C(=O)c2cc(C(C)C)nn2C)C1 (stereo not given)	-4%	?	15µM*	3%	?
CCc1c(N)nc(N)nc1Nc1ccccc1Cl	.	.	18µM*	.	21µM*
CCOC(=O)N1CCC(n2c(SCC(=O)N3CCC(C)CC3)nc3ccccc3c2=O)CC1	1%	6%	16µM*	1%	?
Cc1ccc(C2C(C#N)=C(N)Oc3cc(N)ccc32)cc1 (stereo not given)	6%	21%	-12%	-1%	-26%
COc1ccc(CN2CCN(Cc3cc4ccccc4o3)CC2CCO)c(F)c1 (stereo not given)	.	15%	?	-2%	-27%
Oc1ccccc1/C=N/n1c2ccccc2c2ccccc21	-2%	-2%	?	0%	-16%
COc1ccc(NC(=O)COC(=O)C23CCC(=O)N2c2ccccc2S3)cc1 (stereo not given)	0%	16%	-7%	1%	-4%
C1CN(c2nc3nonc3nc2N2C[C@H]3CC[C@H]2C3)CCS1	0%	9%	-4%	2%	-5%
S=c1[nH]nc(C2CCCCC2)n1/N=C/c1cccc(Cl)c1Cl	.	3.5µM*	?	5µM*	23µM*
COc1ccc(OC)c(NS(=O)(=O)c2cccs2)c1	0%	-26%	-6%	4%	-27%
CCOC(=O)Cn1c(=N)n(CCOc2ccc(F)cc2)c2ccccc21	8%	3%	7%	-3%	-2%
NC(CSCc1cccc(Br)c1)C(=O)O (stereo not given)	1%	6%	-18%	-7%	?
CCOc1ccc(N(Cc2ccccc2)C(=O)c2nc(SC)ncc2Cl)cc1	-2%	.	13µM*	.	6.5µM*
Cc1ccc(NC(=S)N(CCN2CCOCC2)Cc2cc3cc4c(cc3[nH]c2=O)OCCO4)cc1	.	5%	?	7%	?
CCCNC(=O)C[C@@H]1C[C@H]2c3cc(NC(=O)c4ccc5c(c4)OCO5)ccc3O[C@H]2[C@@H](CO)O1	.	.	23µM*	.	15µM*
CC1=NN(CCC#N)C(=O)/C1=C/c1ccc(N(C)C)cc1	5%	34%	9%	3%	?
Cc1oncc1C(=O)Nc1ccc(C(F)(F)F)cc1	3%	?	7.3µM*	14%	9.2µM*
CCn1c2ccccc2c2cc(NC(=O)CSc3nnc(-c4cccc(C)c4)o3)ccc21	2%	-10%	?	0%	?
O=C(CNS(=O)(=O)c1ccc2ccccc2c1)OCc1csc(-c2ccccc2)n1	3%	14%	?	?	21µM*
CCOC(=O)C1CCN(CC(O)COc2ccc(C(C)(C)CC)cc2)CC1 (stereo not given)	0%	4%[10 µM]	16µM*	-19%	18µM*
Cc1cc(C)c(S(=O)(=O)N2CCOC2CNC(=O)C(=O)NCCc2c[nH]c3ccccc23)c(C)c1 (stereo not given)	8%	?	26µM*	0%	18µM*
O=C(c1ccccc1F)N1c2ncnn2C2(CCCCC2)[C@@H]2CCCC[C@@H]21	5%	.	?	.	?
CC(=O)Nc1cncc(-c2cccc(C(=O)N3CCOCC3)c2)n1	.	.	-37%	.	6.5µM*
SMILES	TDP1 inh	RORg inh	TDP1 cell CPT	VP16 counter	DT40 TDP1 no CPT
CC(=O)c1c(C)[nH]c(C(=O)OCC(=O)NCCc2ccc(F)cc2)c1C	2%	11%	?	-3%	23µM*
Cc1cnc(NC2=NCCC2)s1	-2%	7.1µM*	9%	?	9%
O=C(Nc1ncn[nH]1)c1ccc(Cl)c(S(=O)(=O)Nc2ccc(Cl)cc2)c1	7%	?	?	?	-4%
CCCCn1c(-c2ccc(Br)cc2F)nc2c1c(=O)[nH]c(=O)n2CC(C)C	.	6%	21µM*	-10%	23µM*
COc1ccc(C2CC(c3cccc(F)c3)=NN2c2ccc(S(N)(=O)=O)cc2)cc1 (stereo not given)	-7%[56.1 µM]	.	?	.	?
O=C(c1csc2ccccc12)N1CCN(c2ccccn2)CC1	1%	22%	-1%	1%	?
O=C(Nc1ccc(F)cc1)c1ccccc1F	-3%	0%	-9%	16%	-16%
CC(C)c1nnc(NC(=O)C2CCN(c3nc4ccccc4s3)CC2)s1	8%	-24%	-27%	-2%	-10%
Nc1nc(Cl)nc2c1ncn2C1OCC(O)C(O)C1O (stereo not given)	.	.	-19%	.	-15%
O=C1CCCC(=O)N1c1ccc(N2CCN(c3ccccc3)CC2)c([N+](=O)[O-])c1	3%	5%	-22%	-6%	?
Clc1ccc(OCCCN2CCc3ccccc3C2)c(Br)c1	.	-13%	?	?	?
COc1ccc(CCC(C)NCC2CCCCC2)cc1 (stereo not given)	0%	?	?	-2%	18µM*
Cc1cccc(N2CCN(C(=O)CS(=O)(=O)c3cccc4nsnc34)CC2)c1C	8%	.	16µM*	.	?
COc1cccc(/C=N/n2c(C3CCCCC3)n[nH]c2=S)c1OC	.	3.2µM*	?	7.1µM*	-22%
COc1ccc(-c2ccc(C)cc2)cc1[C@H]1[C@@H]2C=CCC[C@@]2(C)C(=O)N1Cc1ccccc1	-1%	?	?	-7%	?
CC[C@]12c3[nH]c4ccc(Cl)cc4c3CCN1C(=O)[C@@H](CC(=O)NCCCN(C)C)C[C@@H]2C(=O)N1CCN(C(=O)C2CC2)CC1	0%[56.1 µM]	.	-1%	.	-1%
CCOC(=O)CNC(=O)Cc1ccc(Cl)cc1	5%	22%	-2%	7%	-13%
CCc1cccc(NS(=O)(=O)c2c(C)n[nH]c2C)c1	0%	36%	-2%	-11%	-6%
CCOC(=S)SCc1cn2ccc(C)cc2n1	8%	14µM*	?	?	?
Cc1ccc2[nH]c3c(NCc4ccccc4)ncnc3c2c1	.	?	21µM*	?	16µM*
Cc1cc(C)nc(-n2nc(C)cc2NC(=O)CN2CCc3ccccc3C2)n1	4%	0.79µM*	10µM*	2.8µM*	23µM*
Cn1c(=O)n(CC(=O)O)c(=O)c2c1nc1n2CCCN1CCc1ccccc1	.	?	2%	-3%	0%
CCCN1CCN(CCCNC(=O)Cn2nc(-c3ccc(C)cc3)ccc2=O)CC1	5%	-4%	-16%	-1%	-6%
Cc1ccc(-c2ccc(CN3C(CC(C)C)C(=O)N(Cc4cn(CCC5OCCCO5)nn4)CCS3(=O)=O)cc2)cc1 (stereo not given)	.	.	18µM*	.	21µM*
CC(C)(C)c1ccc(C(=O)CC(Sc2ccc(Cl)cc2)C(=O)O)cc1 (stereo not given)	0%	1.6µM*	3.3µM*	6.3µM*	4.1µM*
